Among all 5,500 compounds or so, about 2,000 (36%) were called active. About 18% were inconclusive and are not listed. Rule as the data show it: active = normalized growth mostly below about 0.91 (no sharp cut-off); inconclusive = no clear call, values can overlap the other calls; inactive = mostly above about 0.92. The list shows a part of the results.
Experiment: chemical genetic growth profiling, strain panel (AID 1159580);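 also: tested at 20 µM; growth read once vehicle control cultures reached saturation at 30 °C; 1 = growth at the plate median or of vehicle wells; lower values mean less growth of the strain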
Conditions: growth OD
[1] = S. cerevisiae deletion strains, locus YAL013W, strain DEP1, stronger effect = lower value
[2] = S. cerevisiae deletion strains, locus YAL040C, strain CLN3, stronger effect = lower value
[3] = S. cerevisiae deletion strains, locus YDR363W, strain ESC2, stronger effect = lower value
[4] = S. cerevisiae deletion strains, locus YER002W, strain NOP16, stronger effect = lower value
[5] = S. cerevisiae deletion strains, locus YGR078C, strain PAC10, stronger effect = lower value
[6] = S. cerevisiae deletion strains, locus YGR229C, strain SMI1, stronger effect = lower value
[7] = S. cerevisiae deletion strains, locus YJR075W, strain HOC1, stronger effect = lower value
[8] = S. cerevisiae deletion strains, locus YMR263W, strain SAP30, stronger effect = lower value
[9] = S. cerevisiae deletion strains, locus YNL153C, strain GIM3, stronger effect = lower value
[10] = S. cerevisiae deletion strains, locus YNL175C, strain NOP13, stronger effect = lower value
[11] = S. cerevisiae deletion strains, locus YNL197C, strain WHI3, stronger effect = lower value
[12] = S. cerevisiae deletion strains, locus YNL224C, strain SQS1, stronger effect = lower value
[13] = S. cerevisiae deletion strains, locus YOR083W, strain WHI5 (second series), stronger effect = lower value
[14] = S. cerevisiae deletion strains, locus YPL055C, strain LGE1, stronger effect = lower value
[15] = S. cerevisiae deletion strains, locus YDL101C, strain DUN1, stronger effect = lower value
[16] = S. cerevisiae deletion strains, locus YHR030C, strain SLT2, stronger effect = lower value
[17] = S. cerevisiae deletion strains, locus YMR307W, strain GAS1, stronger effect = lower value
[18] = S. cerevisiae deletion strains, locus YPL241C, strain CIN2, stronger effect = lower value

Measured: normalized growth

NCCCCNS(=O)(=O)c1cccc2c(Cl)cccc12
inactive: [1] 1.01 | [2] 1.02 | [3] 1.01 | [4] 1.01 | [5] 1.01 | [6] 1.04 | [7] 0.989 | [8] 1.01 | [9] 0.993 | [10] 1 | [11] 1 | [12] 0.995 | [13] 1.02 | [14] 1.01

N=c1ccc2nc3c(Cl)c4c(c(Cl)c3oc-2c1S(=O)(=O)O)Nc1ccc(N)c(S(=O)(=O)O)c1O4
inactive: S. cerevisiae deletion strains, locus YAR019C, strain CDC15, stronger effect = lower value 1.01 | S. cerevisiae deletion strains, locus YBL105C, strain PKC1, stronger effect = lower value 1.01 | S. cerevisiae deletion strains, locus YBR135W, strain CKS1, stronger effect = lower value 1.01 | S. cerevisiae deletion strains, locus YBR136W, strain MEC1, stronger effect = lower value 1.01 | S. cerevisiae deletion strains, locus YBR160W, strain CDC28, stronger effect = lower value 1.01 | S. cerevisiae deletion strains, locus YDL017W, strain CDC7, stronger effect = lower value 1.02 | S. cerevisiae deletion strains, locus YDL028C, strain MPS1, stronger effect = lower value 1.01 | [15] 1.01 | S. cerevisiae deletion strains, locus YDL108W, strain KIN28, stronger effect = lower value 1.01 | S. cerevisiae deletion strains, locus YDL132W, strain cdc53, stronger effect = lower value 1 | S. cerevisiae deletion strains, locus YDL214C, strain PRR2, stronger effect = lower value 1.02 | S. cerevisiae deletion strains, locus YDR052C, strain DBF4, stronger effect = lower value 1.01 | S. cerevisiae deletion strains, locus YDR054C, strain cdc34, stronger effect = lower value 1 | S. cerevisiae deletion strains, locus YDR226W, strain ADK1, stronger effect = lower value 0.993 | S. cerevisiae deletion strains, locus YDR477W, strain SNF1, stronger effect = lower value 1.01 | S. cerevisiae deletion strains, locus YER123W, strain YCK3, stronger effect = lower value 1.01 | S. cerevisiae deletion strains, locus YER133W, strain GLC7, stronger effect = lower value 0.992 | S. cerevisiae deletion strains, locus YFL009W, strain cdc4, stronger effect = lower value 0.997 | S. cerevisiae deletion strains, locus YFL029C, strain CAK1, stronger effect = lower value 1 | S. cerevisiae deletion strains, locus YFR003C, strain YPI1, stronger effect = lower value 1.01 | S. cerevisiae deletion strains, locus YFR019W, strain FAB1, stronger effect = lower value 0.993 | S. cerevisiae deletion strains, locus YFR028C, strain CDC14, stronger effect = lower value 1.01 | S. cerevisiae deletion strains, locus YGR040W, strain KSS1, stronger effect = lower value 1.02 | S. cerevisiae deletion strains, locus YGR052W, strain FMP48, stronger effect = lower value 1.09 | S. cerevisiae deletion strains, locus YGR092W, strain DBF2, stronger effect = lower value 1.03 | [16] 0.962 | S. cerevisiae deletion strains, locus YHR079C, strain IRE1, stronger effect = lower value 0.995 | S. cerevisiae deletion strains, locus YHR082C, strain KSP1, stronger effect = lower value 1.16 | S. cerevisiae deletion strains, locus YHR205W, strain SCH9, stronger effect = lower value 1 | S. cerevisiae deletion strains, locus YIL147C, strain SLN1, stronger effect = lower value 1.01 | S. cerevisiae deletion strains, locus YJL095W, strain BCK1, stronger effect = lower value 1.06 | S. cerevisiae deletion strains, locus YJL128C, strain PBS2, stronger effect = lower value 1 | S. cerevisiae deletion strains, locus YJL157C, strain FAR1, stronger effect = lower value 0.994 | S. cerevisiae deletion strains, locus YJR016C, strain ILV3, stronger effect = lower value 1.02 | S. cerevisiae deletion strains, locus YJR066W, strain TOR1 (second series), stronger effect = lower value 0.981 | S. cerevisiae deletion strains, locus YJR066W, strain TOR1, stronger effect = lower value 1.14 | S. cerevisiae deletion strains, locus YKL048C, strain ELM1, stronger effect = lower value 1.01 | S. cerevisiae deletion strains, locus YKL067W, strain YNK1, stronger effect = lower value 1.01 | S. cerevisiae deletion strains, locus YKL101W, strain HSL1, stronger effect = lower value 1.02 | S. cerevisiae deletion strains, locus YKL193C, strain SDS22, stronger effect = lower value 1.01 | S. cerevisiae deletion strains, locus YKL203C, strain TOR2, stronger effect = lower value 1.06 | S. cerevisiae deletion strains, locus YLR113W, strain HOG1, stronger effect = lower value 1.06 | S. cerevisiae deletion strains, locus YLR133W, strain CKI1, stronger effect = lower value 1.01 | S. cerevisiae deletion strains, locus YLR403W, strain SFP1, stronger effect = lower value 0.975 | S. cerevisiae deletion strains, locus YML070W, strain DAK1, stronger effect = lower value 1.02 | S. cerevisiae deletion strains, locus YMR001C, strain CDC5, stronger effect = lower value 1.01 | S. cerevisiae deletion strains, locus YMR205C, strain PFK2 (second series), stronger effect = lower value 1.02 | S. cerevisiae deletion strains, locus YMR277W, strain FCP1, stronger effect = lower value 1.01 | S. cerevisiae deletion strains, locus YNL006W, strain LST8, stronger effect = lower value 1 | S. cerevisiae deletion strains, locus YNL020C, strain ARK1, stronger effect = lower value 1.02 | S. cerevisiae deletion strains, locus YNL161W, strain CBK1, stronger effect = lower value 0.998 | S. cerevisiae deletion strains, locus YNL183C, strain NPR1, stronger effect = lower value 1.11 | S. cerevisiae deletion strains, locus YNL207W, strain RIO2, stronger effect = lower value 1.02 | S. cerevisiae deletion strains, locus YNL222W, strain SSU72, stronger effect = lower value 1.01 | S. cerevisiae deletion strains, locus YNL307C, strain MCK1 (second series), stronger effect = lower value 1.01 | S. cerevisiae deletion strains, locus YOL078W, strain AVO1, stronger effect = lower value 1.01 | S. cerevisiae deletion strains, locus YOL136C, strain PFK27, stronger effect = lower value 1 | S. cerevisiae deletion strains, locus YOR061W, strain CKA2, stronger effect = lower value 1.02 | S. cerevisiae deletion strains, locus YOR119C, strain RIO1, stronger effect = lower value 1.08 | S. cerevisiae deletion strains, locus YOR231W, strain MKK1, stronger effect = lower value 1.04 | S. cerevisiae deletion strains, locus YOR329C, strain SCD5, stronger effect = lower value 1.01 | S. cerevisiae deletion strains, locus YPL031C, strain PHO85, stronger effect = lower value 1.01 | S. cerevisiae deletion strains, locus YPL153C, strain RAD53, stronger effect = lower value 1.01 | S. cerevisiae deletion strains, locus YPL204W, strain HRR25, stronger effect = lower value 1 | S. cerevisiae deletion strains, locus YPL209C, strain IPL1, stronger effect = lower value 1.01 | S. cerevisiae deletion strains, locus YPL256C, strain CLN2, stronger effect = lower value 0.998 | S. cerevisiae deletion strains, locus YPR025C, strain CCL1, stronger effect = lower value 1.01 | S. cerevisiae deletion strains, locus YPR106W, strain ISR1, stronger effect = lower value 1.02 | S. cerevisiae deletion strains, locus YPR111W, strain DBF20, stronger effect = lower value 1 | S. cerevisiae deletion strains, strain NNK1, stronger effect = lower value 1.03 | S. cerevisiae deletion strains, strain TSCII, stronger effect = lower value 1

O=C(c1cc(O)c(O)c([N+](=O)[O-])c1)c1ccccc1F
inactive: [2] 0.964 | S. cerevisiae deletion strains, locus YCL061C, strain MRC1 (second series), stronger effect = lower value 0.953 | [3] 0.98 | [4] 0.978 | [5] 0.977 | [6] 0.886 | [17] 0.966 | [10] 0.985 | [11] 0.97 | [12] 0.969 | [13] 0.996 | [18] 0.99

Cc1ccc(C(=O)c2ccccc2[N+](=O)[O-])cc1
inactive: [1] 0.989 | S. cerevisiae deletion strains, locus YBR229C, strain ROT2, stronger effect = lower value 0.99 | [15] 0.983 | S. cerevisiae deletion strains, locus YDR150W, strain NUM1, stronger effect = lower value 0.957 | S. cerevisiae deletion strains, locus YEL061C, strain CIN8, stronger effect = lower value 0.979 | [5] 0.982 | [16] 0.797 | S. cerevisiae deletion strains, locus YHR087W, strain rtc3, stronger effect = lower value 0.964 | S. cerevisiae deletion strains, locus YJL187C, strain SWE1, stronger effect = lower value 0.987 | S. cerevisiae deletion strains, locus YJR043C, strain POL32, stronger effect = lower value 0.99 | [7] 0.943 | S. cerevisiae deletion strains, locus YLR039C, strain RIC1, stronger effect = lower value 0.913 | S. cerevisiae deletion strains, locus YLR058C, strain SHM2 (second series), stronger effect = lower value 0.995 | S. cerevisiae deletion strains, locus YLR085C, strain ARP6, stronger effect = lower value 0.9 | S. cerevisiae deletion strains, locus YLR262C, strain YPT6, stronger effect = lower value 0.948 | S. cerevisiae deletion strains, locus YML094W, strain GIM5, stronger effect = lower value 0.96 | S. cerevisiae deletion strains, locus YMR219W, strain ESC1, stronger effect = lower value 0.98 | [8] 0.98 | S. cerevisiae deletion strains, locus YNL128W, strain TEP1, stronger effect = lower value 1.01 | [9] 0.954 | S. cerevisiae deletion strains, locus YNL298W, strain CLA4 (second series), stronger effect = lower value 0.934 | S. cerevisiae deletion strains, locus YNL322C, strain KRE1, stronger effect = lower value 0.997 | S. cerevisiae deletion strains, locus YNR030W, strain Alg12, stronger effect = lower value 0.939 | S. cerevisiae deletion strains, locus YOL006C, strain TOP1, stronger effect = lower value 0.779 | [14] 0.946 | S. cerevisiae deletion strains, locus YPR135W, strain CTF4, stronger effect = lower value 0.8 | S. cerevisiae strains, strain wild type, stronger effect = lower value 1
active: [17] 0.622 | [18] 0.828
